Source: PubChem BioAssay
DT40 TDP1 CPT: growth inhibition of DT40 Tdp1-/-;hTDP1 cells with camptothecin (screen for TDP1 inhibitors); chicken DT40 Tdp1-/-;hTDP1 cells + 20 nM CPT, ATP luminescence, 48 h; AID 686979; 420,000 tested, 12% active; Potency, µM (highest dose often 46.2 µM), without a hit: top-dose activity change, negative = growth inhibition, most hits filed as inhibitors; further: potency means the concentration at half of the fitted maximal effect; nearly all actives have a fitted effect of over 55% in size
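Chicken DT40 Tdp1-/- cells stably complemented with human TDP1 were seeded at 400 cells/well in medium containing 20 nM camptothecin, exposed to pin-transferred compounds, and grown at 37 °C for at least 48 hr. Viability was read as ATP luminescence.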
HT1080 IDH1KD tx: kills HT-1080 cells with IDH1 knockdown | HT-1080 IDH1 knockdown viability, ATP luminescence, 48 h | Potency, µM (top dose mostly 46.1 µM), without a hit: at the top dose activity, negative = toxicity, most hits filed as cytotoxic | 360,000 tested, 2% active | AID 686971;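 further: potency means the concentration at half of the fitted maximal effect; 0% = DMSO wells and -100% = cell-free medium wells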
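Using the IDH1-knockdown HT-1080 line run in the same batch and compound series as the NT line, viability after 48 h at 37 °C was determined by CellTiter-Glo luminescence and expressed as % activity.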
uPA surface inh: inhibitors of cell surface uPA generation; cell surface uPA generation assay, qHTS; Potency, µM (top dose mostly 38.3 µM), without a hit: at the highest dose activity change, negative = inhibition, most hits filed as inhibitors; 330,000 tested, 0.31% active; AID 540303; active means well fitted inhibition curve with a large enough effect; inconclusive means small, poorly fitted or top-dose-only effect; inactive means no such curve, though single readings can be large or run the other way; tested in mouse RAW 264.7 cells; further: potency means the concentration at half of the fitted maximal effect; nearly all actives have a fitted effect of over 55% in size
IL-1B inflam inh: inhibitors of inflammasome signaling (IL-1 beta secretion); THP-1 LPS/ATP IL-1B secretion, AlphaLISA, 16 h; active compounds read low; activity change, % at 57.5 µM; 360,000 tested, 4.7% active; in the data active means activity change below about -50%; inconclusive means mostly about -30% to -49%
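Secreted IL-1B measured by AlphaLISA bead assay after 16 h compound exposure of THP-1 cells; compounds (final up to 57.5 uM) added 1 h before LPS (250 ng/mL) and ATP (1.25 mM) stimulation; lower signal means less secretion.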
TDP1 cell noCPT: qHTS for Inhibitors of human tyrosyl-DNA phosphodiesterase 1 (TDP1): qHTS in cells in absence of CPT; DT40 Tdp1-/- hTDP1 cells, no CPT, ATP luminescence, 48 h; Potency, µM (doses to about 46.2 µM), inactives show at the highest dose activity change, negative = growth inhibition, usual class: inhibitors; 420,000 tested, 15% active; further: potency means the concentration at half of the fitted maximal effect; nearly all actives have a fitted effect of over 55% in size
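A cellular qHTS used chicken DT40 cells lacking endogenous Tdp1 but carrying stably transfected human TDP1. Compounds were applied without camptothecin, and cell growth kinetics were judged by ATP-dependent luminescence after ≥48 hr.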
HT1080-NT tox: kills 2HG-producing HT-1080-NT fibrosarcoma cells; Potency, µM (highest dose often 46.1 µM), without a hit: top-dose activity, negative = less viability, actives largely listed as cytotoxic; HT-1080-NT fibrosarcoma viability, CellTiter-Glo ATP luminescence, 48 h; 360,000 tested, 1.6% active;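 further: NT is the 2HG producing partner of a matched IDH1 knockdown line; potency means the concentration at half of the fitted maximal effect; 0% = DMSO-treated cells and -100% = media-only wells without cells; nearly all actives have a fitted effect of over 55% in size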
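Viability by CellTiter-Glo luminescence after 48 h compound exposure at 37C of HT-1080-NT cells (750/well, RPMI, 5% FBS). % activity scaled between DMSO wells and medium-only wells, then curve-fitted and categorized by curve class.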
The depositor's hits bear a star; ? = inconclusive; · = not tested or not shown; ! = not confirmed by another sample. A selection: hits, their analogues and other compounds. The true share with any hit is near 19%. Unless noted, the call rests on the fitted dose curve; in most records, active means well fitted curve in the direction sought with a large enough effect; inconclusive means small, poorly fitted or top-dose-only effect, or another doubt; inactive means no such curve, though single readings can be large; an effect the other way counts as inactive or inconclusive. Unless noted, on the % scale 0 is the no-effect control and ±100 the full control effect.

SMILES	DT40 TDP1 CPT	HT1080 IDH1KD tx	uPA surface inh	IL-1B inflam inh	TDP1 cell noCPT	HT1080-NT tox
Cc1cc(C)cc(N2C(=O)CCN(Cc3ccccc3)C2=O)c1	6%	8%	0%	8	0%	1%
CCN(C(=O)CN1CCN(S(=O)(=O)c2ccccc2C(F)(F)F)CC1)c1c(N)n(Cc2ccccc2)c(=O)[nH]c1=O	2%	5%	3%	5	-7%	14%
CC1(C(=O)NCCc2ccccc2)Cc2c(-c3ccc(C(N)=O)cc3)ccnc2O1 (stereo not drawn)	16µM*	10%	·	31	?	12%
O=C(CSCc1c(Cl)cccc1Cl)Nc1ccccc1C(=O)N1CCOCC1	?	-8%	2%	-12	21µM*	0%
ClC(Cl)Cl	-21%	·	·	·	-3%	·
CCCN(CC1CC1)c1cc2c(c3c1ccn3C)C1CCC2O1 (stereo not drawn)	15µM*	-2%	·	-4	10µM*	-12%
CCc1cccc(C)c1NC(=O)c1cc(S(=O)(=O)N2CCN(c3ccccc3)CC2)ccc1F	16µM*	·	·	·	9.2µM*	·
C=CCOc1cccc(C(=O)/C=C2/C(=O)Nc3ccccc32)c1	7.3µM*	?	?	?	6.5µM*	18µM*
CCc1nc2c(OCc3cc(Cl)cc(Cl)c3)cccn2c1N(C)C(=O)c1ccccc1F	?	?	·	-58*	?	18µM*
CCOc1ccc(NC(=O)CSc2nccn2C2CCCC2)cc1	-6%	·	·	·	?	·
CCC[n+]1c2ccccc2cc2ccccc21	2.9µM*	?	-16%	-99*	2.6µM*	16µM*
O=C(NNC(=O)C1CCN(Cc2ccc(Cl)c(Cl)c2)CC1)c1cccs1	-1%	-15%	·	4	16µM*	-18%
C[C@@H]1CN([C@H](C)CO)C(=O)Cc2cc(NC(=O)CCC(F)(F)F)ccc2O[C@@H]1CN(C)C(=O)Nc1ccccc1	7%	9%	12%	12	-2%	4%
Nc1nc(NCc2ccc(Cl)c(Cl)c2)c2[nH]cnc2n1	?	·	·	·	13µM*	·
O[C@H]1C[C@H](c2ccc(Cl)cc2)N(Cc2cccs2)C[C@@H]1n1cc(-c2ccc(F)cc2)nn1	?	?	·	-25	?	?
CCc1nnc(SCc2ccc(OC)cc2)c2cc3sc(C)cc3n12	-12%	·	·	·	-16%	·
COc1cc(C(=O)Nc2ccncc2)cc(OC)c1OC	-26%	-5%	2%	21	?	-14%
CCC(C(=O)NCC1CCCO1)n1nc(C)c2sc3ccccc3c2c1=O (stereo not drawn)	?	13%	1%	-10	?	12%
COc1ccc(CC(=O)Nc2cc(S(=O)(=O)N3CCCCC3)ccc2C)cc1	?	-6%	24%	3	21µM*	0%
O=C(OCc1cn([C@@H]2CN(Cc3cccs3)[C@@H](c3ccccc3)C[C@H]2O)nn1)c1ccccc1	13%	21%	·	5	-2%	-1%
CCn1c(C(=O)N2CCC(C(=O)N3CCN(c4ccc(OC)cc4)CC3)CC2)cc2sccc21	9.2µM*	·	·	·	13µM*	·
C=CCn1c(SCC(=O)c2ccc(O)c(O)c2)nnc1-c1cccc(OC)c1	15µM*	-10%	?	2	15µM*	1%
CCOc1ccccc1CN1CCNC(=O)C1CC(=O)N(C)C1CCOCC1 (stereo not drawn)	-28%	6%	6%	14	14%	4%
O=C(CCN1C(=O)[C@@H]2Cc3ccccc3CN2C1=O)N[C@@H](C(=O)O)c1ccccc1	-7%	10%	11%	4	-1%	12%
Cc1ccc(Cn2nc(C)c(NC(=O)c3cc(-c4ccc5c(c4)OCO5)on3)c2C)cc1	16µM*	?	·	3	?	8.9µM*
SMILES	DT40 TDP1 CPT	HT1080 IDH1KD tx	uPA surface inh	IL-1B inflam inh	TDP1 cell noCPT	HT1080-NT tox
O=C(Cn1c(-c2cccs2)cc2ccccc21)NCCCN1CCN(c2ccccc2F)CC1	23µM*	·	·	·	16µM*	·
COc1ccc(OC)c(CN2C(=O)CSCC2(C)C(=O)Nc2c(C)cccc2C)c1 (stereo not drawn)	-7%	3%	·	-67*	-7%	2%
COc1cc(C(=O)NCc2cccc3ccccc23)ccc1OCc1ccccc1	?	0%	3%	?	?	-4%
Cc1ccccc1C(=O)Nc1ccc(C(=O)N/N=C/c2ccncc2)cc1	2%	-6%	1%	12	-30%	-12%
CC(=O)NCCCCCCNC(C)=O	-1%	17%	4%	2	-4%	?
Cc1ccccc1CSc1nc2nc(C)c(Cc3ccccc3)c(C)n2n1	-109%	·	·	·	16µM*	·
COc1ccccc1OCC(=O)NCCSCc1ccccc1Cl	?	-1%	3%	-5	18µM*	-3%
CCOc1cc(N2CCOCC2)c(OCC)cc1NC(=O)CCC1CCCC1	16µM*	13%	3%	-3	18µM*	12%
COCCNCC(=O)Nc1nc(C)cs1	-1%	17%	-12%	31	4%	19%
